{
  "source": "paper PMC7862700",
  "about": "“An all-to-all approach to the identification of sequence-specific readers for epigenetic DNA modifications on cytosine”",
  "experiment_in_all_cases": "DAPPL (digital affinity profiling via proximity ligation, sequencing); 10 mM Tris-HCl pH 7.5, 50 mM NaCl, 1 mM DTT, 4% glycerol, room temperature, 30 min; GST-TFs on glutathione beads, 16-mer random dsDNA library, 0.1% formaldehyde crosslink after washing; high values mean tight binding",
  "conditions_in_all_cases": "protein: recombinant; tags: N-terminal GST; dsDNA, one strand shown",
  "key": {"[1]": {"molecular_target": "T1, FLI1 (Homo sapiens, UniProt Q01543 1-452)", "T1 sequence": "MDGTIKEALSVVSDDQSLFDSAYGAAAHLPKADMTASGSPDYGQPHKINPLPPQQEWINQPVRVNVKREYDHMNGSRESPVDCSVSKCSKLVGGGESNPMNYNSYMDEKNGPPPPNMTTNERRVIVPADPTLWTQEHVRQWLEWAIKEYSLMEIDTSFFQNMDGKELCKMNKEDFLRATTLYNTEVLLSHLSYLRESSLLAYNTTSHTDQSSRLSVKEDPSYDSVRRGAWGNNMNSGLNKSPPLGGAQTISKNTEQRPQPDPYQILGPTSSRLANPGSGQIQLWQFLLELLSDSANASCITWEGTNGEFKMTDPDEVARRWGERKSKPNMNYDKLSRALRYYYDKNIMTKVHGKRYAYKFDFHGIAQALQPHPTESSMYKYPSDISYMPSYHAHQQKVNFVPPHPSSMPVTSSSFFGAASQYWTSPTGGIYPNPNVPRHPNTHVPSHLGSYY", "how_it_was_run": "(§1)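 Sequencing on an Illumina NextSeq500 followed washing, crosslinking with 0.1% formaldehyde, proximity ligation (BsaI/T4 ligase, 1 h, 37 °C) and PCR amplification of pools that had been incubated for 30 min at room temperature with 200 nmole of a random double-stranded 16-mer DNA library in Tris/NaCl/DTT/glycerol buffer. Each pool held DNA-barcoded human transcription factors, expressed in yeast as GST fusions and captured on glutathione beads, plus a tag-only sample. Binding signal is a hexamer's read frequency for a factor divided by its frequency in the tag-only sample.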"}, "[2]": {"molecular_target": "T2, ELK1 (Homo sapiens, UniProt P19419 1-428)", "T2 sequence": "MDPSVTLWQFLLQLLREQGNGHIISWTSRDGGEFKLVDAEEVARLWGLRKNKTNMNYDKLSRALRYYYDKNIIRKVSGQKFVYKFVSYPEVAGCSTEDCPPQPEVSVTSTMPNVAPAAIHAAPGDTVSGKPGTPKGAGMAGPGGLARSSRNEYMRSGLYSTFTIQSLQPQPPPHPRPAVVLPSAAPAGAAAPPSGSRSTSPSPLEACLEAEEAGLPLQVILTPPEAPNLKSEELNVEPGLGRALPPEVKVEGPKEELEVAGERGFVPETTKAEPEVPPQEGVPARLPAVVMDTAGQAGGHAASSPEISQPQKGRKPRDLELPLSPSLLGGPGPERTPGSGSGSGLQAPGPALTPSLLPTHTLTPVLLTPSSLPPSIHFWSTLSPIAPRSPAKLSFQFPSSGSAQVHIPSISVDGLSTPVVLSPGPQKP", "how_it_was_run": "as §1"}, "[3]": {"molecular_target": "T3, GABPA (Homo sapiens, UniProt Q06546 1-454)", "T3 sequence": "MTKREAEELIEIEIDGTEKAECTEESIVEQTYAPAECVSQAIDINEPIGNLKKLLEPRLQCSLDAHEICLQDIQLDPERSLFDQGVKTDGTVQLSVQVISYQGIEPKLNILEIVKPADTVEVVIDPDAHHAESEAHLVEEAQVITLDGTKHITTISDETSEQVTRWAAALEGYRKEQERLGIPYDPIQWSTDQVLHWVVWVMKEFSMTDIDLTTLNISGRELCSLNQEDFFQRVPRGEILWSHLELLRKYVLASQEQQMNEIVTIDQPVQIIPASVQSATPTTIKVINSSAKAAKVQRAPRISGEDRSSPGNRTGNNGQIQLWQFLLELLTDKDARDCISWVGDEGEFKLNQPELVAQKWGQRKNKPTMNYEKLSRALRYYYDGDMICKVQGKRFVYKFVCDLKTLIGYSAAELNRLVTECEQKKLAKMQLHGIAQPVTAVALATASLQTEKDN", "how_it_was_run": "as §1"}, "[4]": {"molecular_target": "T4, ERG (Homo sapiens, UniProt P11308 1-479)", "T4 sequence": "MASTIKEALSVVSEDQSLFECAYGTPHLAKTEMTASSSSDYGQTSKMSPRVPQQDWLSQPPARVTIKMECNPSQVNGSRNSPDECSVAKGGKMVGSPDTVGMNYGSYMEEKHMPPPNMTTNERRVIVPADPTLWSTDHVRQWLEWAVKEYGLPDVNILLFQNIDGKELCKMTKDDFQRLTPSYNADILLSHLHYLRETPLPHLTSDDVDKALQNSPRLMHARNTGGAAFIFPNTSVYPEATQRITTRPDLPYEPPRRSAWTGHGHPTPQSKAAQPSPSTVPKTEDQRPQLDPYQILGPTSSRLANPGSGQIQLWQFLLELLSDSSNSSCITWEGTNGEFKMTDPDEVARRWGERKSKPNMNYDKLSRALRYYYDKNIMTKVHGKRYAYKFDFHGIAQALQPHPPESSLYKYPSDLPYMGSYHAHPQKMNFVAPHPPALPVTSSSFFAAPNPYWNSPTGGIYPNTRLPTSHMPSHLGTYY", "how_it_was_run": "as §1"}, "[5]": {"molecular_target": "ELF1 (Homo sapiens, UniProt P32519 1-619)", "sequence (P32519 whole entry)": "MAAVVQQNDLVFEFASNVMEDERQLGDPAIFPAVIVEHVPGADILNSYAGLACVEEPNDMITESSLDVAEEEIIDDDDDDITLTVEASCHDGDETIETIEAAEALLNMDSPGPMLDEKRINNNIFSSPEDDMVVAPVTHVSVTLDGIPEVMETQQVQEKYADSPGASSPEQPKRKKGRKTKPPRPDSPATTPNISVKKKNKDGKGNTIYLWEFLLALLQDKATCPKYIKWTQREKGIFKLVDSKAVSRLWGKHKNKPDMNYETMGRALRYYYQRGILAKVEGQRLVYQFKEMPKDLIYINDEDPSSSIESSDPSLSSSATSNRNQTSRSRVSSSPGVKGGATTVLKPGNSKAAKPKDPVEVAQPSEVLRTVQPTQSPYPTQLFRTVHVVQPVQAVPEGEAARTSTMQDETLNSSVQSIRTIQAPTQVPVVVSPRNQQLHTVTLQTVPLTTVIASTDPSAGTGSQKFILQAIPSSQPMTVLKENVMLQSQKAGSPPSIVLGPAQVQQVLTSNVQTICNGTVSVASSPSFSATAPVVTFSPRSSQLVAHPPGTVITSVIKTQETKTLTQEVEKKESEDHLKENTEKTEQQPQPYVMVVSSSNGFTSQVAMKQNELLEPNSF", "how_it_was_run": "as §1"}, "[6]": {"molecular_target": "SPI1 (Homo sapiens, UniProt P17947 1-270)", "how_it_was_run": "as §1"}, "[7]": {"molecular_target": "SPIB (Homo sapiens, UniProt Q01892 1-262)", "sequence (Q01892 whole entry)": "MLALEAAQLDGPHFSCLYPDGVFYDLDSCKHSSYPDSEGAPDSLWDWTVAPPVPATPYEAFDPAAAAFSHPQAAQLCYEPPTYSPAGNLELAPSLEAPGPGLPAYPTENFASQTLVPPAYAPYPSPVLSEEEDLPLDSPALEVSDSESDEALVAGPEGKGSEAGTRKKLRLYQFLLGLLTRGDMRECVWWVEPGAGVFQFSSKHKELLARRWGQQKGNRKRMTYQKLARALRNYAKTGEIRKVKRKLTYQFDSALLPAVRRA", "how_it_was_run": "as §1"}, "[8]": {"molecular_target": "T5, ELK3 (Homo sapiens, UniProt P41970 1-407)", "T5 sequence": "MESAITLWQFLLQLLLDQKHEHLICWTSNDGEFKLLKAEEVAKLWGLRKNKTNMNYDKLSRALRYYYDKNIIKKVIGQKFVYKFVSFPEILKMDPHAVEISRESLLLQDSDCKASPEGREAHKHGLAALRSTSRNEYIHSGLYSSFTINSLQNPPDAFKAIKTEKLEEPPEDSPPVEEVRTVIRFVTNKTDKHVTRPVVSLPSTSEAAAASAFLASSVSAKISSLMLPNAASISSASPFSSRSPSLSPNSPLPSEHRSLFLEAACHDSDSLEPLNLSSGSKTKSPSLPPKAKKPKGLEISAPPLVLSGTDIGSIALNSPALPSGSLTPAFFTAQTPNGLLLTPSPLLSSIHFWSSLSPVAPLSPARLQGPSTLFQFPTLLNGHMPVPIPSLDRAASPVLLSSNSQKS", "how_it_was_run": "as §1"}, "[9]": {"molecular_target": "ETV5 (Homo sapiens, UniProt P41161 1-510)", "sequence (P41161 whole entry)": "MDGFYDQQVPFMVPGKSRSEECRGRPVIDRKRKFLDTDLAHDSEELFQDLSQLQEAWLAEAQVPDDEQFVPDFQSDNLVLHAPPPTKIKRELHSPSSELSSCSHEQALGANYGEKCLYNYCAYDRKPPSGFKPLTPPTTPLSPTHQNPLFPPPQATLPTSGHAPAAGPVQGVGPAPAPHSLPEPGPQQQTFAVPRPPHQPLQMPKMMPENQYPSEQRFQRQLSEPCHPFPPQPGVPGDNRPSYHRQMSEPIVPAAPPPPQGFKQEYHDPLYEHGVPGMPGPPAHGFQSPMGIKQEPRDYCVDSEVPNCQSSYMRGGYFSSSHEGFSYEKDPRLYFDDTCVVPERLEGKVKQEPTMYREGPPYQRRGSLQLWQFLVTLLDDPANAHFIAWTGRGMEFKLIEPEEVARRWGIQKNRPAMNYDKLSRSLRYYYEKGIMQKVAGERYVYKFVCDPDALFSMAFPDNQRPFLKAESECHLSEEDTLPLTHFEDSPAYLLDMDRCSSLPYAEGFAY", "how_it_was_run": "as §1"}, "[10]": {"molecular_target": "T6, SPIC (Homo sapiens, UniProt Q8N5J4 1-248)", "T6 sequence": "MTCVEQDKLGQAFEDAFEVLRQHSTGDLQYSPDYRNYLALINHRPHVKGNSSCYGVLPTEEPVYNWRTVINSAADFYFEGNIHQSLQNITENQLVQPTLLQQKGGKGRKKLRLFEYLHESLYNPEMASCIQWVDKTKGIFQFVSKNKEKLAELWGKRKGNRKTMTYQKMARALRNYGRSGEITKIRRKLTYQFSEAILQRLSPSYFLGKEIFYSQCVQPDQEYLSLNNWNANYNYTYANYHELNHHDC", "how_it_was_run": "as §1"}, "[11]": {"molecular_target": "T7, ETV3L (Homo sapiens, UniProt Q6ZN32 1-361)", "T7 sequence": "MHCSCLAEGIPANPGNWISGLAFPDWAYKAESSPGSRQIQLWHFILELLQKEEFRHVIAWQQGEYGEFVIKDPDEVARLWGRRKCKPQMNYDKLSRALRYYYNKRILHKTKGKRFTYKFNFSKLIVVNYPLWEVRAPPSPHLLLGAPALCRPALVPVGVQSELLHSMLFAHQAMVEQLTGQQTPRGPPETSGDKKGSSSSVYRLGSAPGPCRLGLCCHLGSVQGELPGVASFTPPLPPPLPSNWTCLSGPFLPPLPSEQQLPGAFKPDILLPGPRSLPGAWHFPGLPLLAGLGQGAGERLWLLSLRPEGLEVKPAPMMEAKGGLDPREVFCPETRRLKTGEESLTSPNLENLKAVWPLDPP", "how_it_was_run": "as §1"}, "[12]": {"molecular_target": "T8, ETS2 (Homo sapiens, UniProt P15036 1-469)", "T8 sequence": "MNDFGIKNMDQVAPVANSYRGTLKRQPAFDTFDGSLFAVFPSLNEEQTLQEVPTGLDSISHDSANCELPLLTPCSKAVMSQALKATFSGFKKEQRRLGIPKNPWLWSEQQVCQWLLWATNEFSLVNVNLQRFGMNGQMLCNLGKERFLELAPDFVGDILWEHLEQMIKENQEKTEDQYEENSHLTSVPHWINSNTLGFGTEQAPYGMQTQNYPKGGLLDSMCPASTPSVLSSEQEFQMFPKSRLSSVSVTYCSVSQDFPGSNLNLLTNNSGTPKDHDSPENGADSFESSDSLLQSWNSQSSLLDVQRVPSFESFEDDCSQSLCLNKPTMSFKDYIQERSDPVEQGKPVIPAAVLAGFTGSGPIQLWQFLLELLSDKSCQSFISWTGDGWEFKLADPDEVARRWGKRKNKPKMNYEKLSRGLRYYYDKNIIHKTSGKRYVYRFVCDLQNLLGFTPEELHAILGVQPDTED", "how_it_was_run": "as §1"}, "[13]": {"molecular_target": "T9, SPDEF (Homo sapiens, UniProt O95238 1-335)", "T9 sequence": "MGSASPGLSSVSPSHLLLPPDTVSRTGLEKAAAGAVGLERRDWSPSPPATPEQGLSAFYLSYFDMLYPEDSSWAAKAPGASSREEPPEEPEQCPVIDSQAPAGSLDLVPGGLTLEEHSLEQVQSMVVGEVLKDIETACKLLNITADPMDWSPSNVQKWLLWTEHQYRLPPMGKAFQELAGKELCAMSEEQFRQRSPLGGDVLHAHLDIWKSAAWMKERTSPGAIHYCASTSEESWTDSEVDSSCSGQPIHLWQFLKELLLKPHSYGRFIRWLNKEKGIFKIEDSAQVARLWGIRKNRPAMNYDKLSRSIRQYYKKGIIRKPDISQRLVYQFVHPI", "how_it_was_run": "as §1"}, "[14]": {"molecular_target": "T10, ETV3 (Homo sapiens, UniProt P41162-2 1-143)", "T10 sequence": "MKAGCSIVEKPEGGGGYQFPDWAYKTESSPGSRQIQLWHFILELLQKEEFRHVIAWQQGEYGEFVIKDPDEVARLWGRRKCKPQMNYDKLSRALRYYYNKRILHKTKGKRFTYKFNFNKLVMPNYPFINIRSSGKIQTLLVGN", "how_it_was_run": "as §1"}, "[15]": {"molecular_target": "ETV6 (Homo sapiens, UniProt P41212 1-452)", "sequence (P41212 whole entry)": "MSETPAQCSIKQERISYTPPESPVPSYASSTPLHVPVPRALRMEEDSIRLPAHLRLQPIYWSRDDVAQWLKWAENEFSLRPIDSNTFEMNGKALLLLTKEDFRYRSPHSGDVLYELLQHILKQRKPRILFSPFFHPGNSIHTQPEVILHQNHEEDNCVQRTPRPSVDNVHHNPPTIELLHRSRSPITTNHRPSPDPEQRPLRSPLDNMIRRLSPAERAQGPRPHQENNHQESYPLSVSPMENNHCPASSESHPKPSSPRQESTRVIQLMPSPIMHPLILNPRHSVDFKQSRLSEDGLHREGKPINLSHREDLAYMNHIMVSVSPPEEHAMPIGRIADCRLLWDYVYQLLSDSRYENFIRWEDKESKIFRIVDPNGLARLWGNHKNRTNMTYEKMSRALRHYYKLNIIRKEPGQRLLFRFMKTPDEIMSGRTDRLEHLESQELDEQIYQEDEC", "how_it_was_run": "as §1"}},
  "data": [
    {"sequence": "ATGGCG", "values": [
      {"measurement": "binding signal", "setting": "[1]", "value": "1 fold enrichment (6-mer frequency, TF over GST control)"},
      {"measurement": "binding signal", "setting": "[2]", "value": "1.05 fold enrichment (6-mer frequency, TF over GST control)"},
      {"measurement": "binding signal", "setting": "[3]", "value": "1.04 fold enrichment (6-mer frequency, TF over GST control)"},
      {"measurement": "binding signal", "setting": "[4]", "value": "1.02 fold enrichment (6-mer frequency, TF over GST control)"},
      {"measurement": "binding signal", "setting": "[5]", "value": "1.06 fold enrichment (6-mer frequency, TF over GST control)"},
      {"measurement": "binding signal", "setting": "[6]", "value": "1.03 fold enrichment (6-mer frequency, TF over GST control)"},
      {"measurement": "binding signal", "setting": "[7]", "value": "1.01 fold enrichment (6-mer frequency, TF over GST control)"},
      {"measurement": "binding signal", "setting": "[8]", "value": "1.01 fold enrichment (6-mer frequency, TF over GST control)"},
      {"measurement": "binding signal", "setting": "[9]", "value": "1.02 fold enrichment (6-mer frequency, TF over GST control)"},
      {"measurement": "binding signal", "setting": "[10]", "value": "1.16 fold enrichment (6-mer frequency, TF over GST control)"},
      {"measurement": "binding signal", "setting": "[11]", "value": "1.03 fold enrichment (6-mer frequency, TF over GST control)"},
      {"measurement": "binding signal", "setting": "[12]", "value": "1.11 fold enrichment (6-mer frequency, TF over GST control)"},
      {"measurement": "binding signal", "setting": "[13]", "value": "1.02 fold enrichment (6-mer frequency, TF over GST control)"},
      {"measurement": "binding signal", "setting": "[14]", "value": "1.09 fold enrichment (6-mer frequency, TF over GST control)"},
      {"measurement": "binding signal", "setting": "[15]", "value": "1.05 fold enrichment (6-mer frequency, TF over GST control)"}
    ]}
  ]
}
